Data reported in PubChem BioAssay (NCATS).
Results filed as inconclusive are left out. Activity calls are given as the source filed them. The call rests on the fitted dose curve; in most records, active means well fitted inhibition curve with a large enough effect; inconclusive means small, poorly fitted or top-dose-only effect; inactive means flat fitted curve, though single readings scatter.

Key:
[1] = biological target: Luciferin 4-monooxygenase (Photinus pyralis) (UniProt P08659); assay: Biochemical firefly luciferase enzyme assay for NPC (AID 624030);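 further: purified P. pyralis luciferase at 10 nM with luciferin and ATP substrate; nearly all actives have a fitted effect of over 70% in size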
Luciferin 4-monooxygenase (Photinus pyralis), sequence (P08659 whole entry, looked up): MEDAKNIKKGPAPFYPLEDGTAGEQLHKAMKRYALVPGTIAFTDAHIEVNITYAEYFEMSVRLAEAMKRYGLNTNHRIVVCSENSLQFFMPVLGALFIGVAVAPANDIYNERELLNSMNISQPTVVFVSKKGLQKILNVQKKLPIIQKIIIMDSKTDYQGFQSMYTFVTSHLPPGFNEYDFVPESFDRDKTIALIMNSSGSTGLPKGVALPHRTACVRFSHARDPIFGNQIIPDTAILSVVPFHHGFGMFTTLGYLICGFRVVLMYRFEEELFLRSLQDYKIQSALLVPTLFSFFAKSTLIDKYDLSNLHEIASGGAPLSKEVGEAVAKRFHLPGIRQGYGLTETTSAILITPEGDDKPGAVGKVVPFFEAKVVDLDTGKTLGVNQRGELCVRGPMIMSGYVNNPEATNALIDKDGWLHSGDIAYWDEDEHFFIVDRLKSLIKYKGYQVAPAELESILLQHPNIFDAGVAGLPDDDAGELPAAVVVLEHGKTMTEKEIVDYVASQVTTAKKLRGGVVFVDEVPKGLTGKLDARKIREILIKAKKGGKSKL
Summary of the method: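 Purified P. pyralis luciferase at 10 nM in 50 mM Tris Acetate (final), luminescence read within 5 minutes of enzyme addition to compounds. Activity normalised to PTC124 versus DMSO; concentration-response curves classed by r2, magnitude and activity.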

CP260 = assay: qHTS profiling for inhibitors of Plasmodium falciparum proliferation (AID 504749); further: nearly all actives have a fitted effect of over 60% in size; further: potency means the concentration at half of the fitted maximal effect; conditions: P. falciparum in erythrocytes, SYBR Green DNA, 72 h; series mostly up to 28.7 µM
Summary of the method: (§1)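 Each compound contacts P. falciparum-infected red blood cells for 72 h at 37 C; lysis buffer (Tris, EDTA, saponin, Triton X, SYBR Green I) is added and fluorescence measured next morning; values normalized to controls.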

CP262 = assay: as above; conditions: P. falciparum in erythrocytes, SYBR Green DNA, 72 h; series mostly up to 28.7 µM
Summary of the method: as §1

CP266 = assay: as above; conditions: P. falciparum in erythrocytes, SYBR Green DNA, 72 h; series mostly up to 28.7 µM
Summary of the method: as §1

CP269 = assay: as above; conditions: P. falciparum in erythrocytes, SYBR Green DNA, 72 h; series mostly up to 28.7 µM
Summary of the method: as §1

CP305 = assay: as above; conditions: P. falciparum in erythrocytes, SYBR Green DNA, 72 h; series mostly up to 28.7 µM
Summary of the method: as §1

CP335 = assay: as above; conditions: P. falciparum in erythrocytes, SYBR Green DNA, 72 h; series mostly up to 28.7 µM
Summary of the method: as §1

DIV14 = assay: as above; conditions: P. falciparum in erythrocytes, SYBR Green DNA, 72 h; series mostly up to 28.7 µM
Summary of the method: as §1

DIV17 = assay: as above; conditions: P. falciparum in erythrocytes, SYBR Green DNA, 72 h; series mostly up to 28.7 µM
Summary of the method: as §1

Dd2 = assay: as above; conditions: P. falciparum in erythrocytes, SYBR Green DNA, 72 h; series mostly up to 28.7 µM
Summary of the method: as §1

ECU = assay: as above; conditions: P. falciparum in erythrocytes, SYBR Green DNA, 72 h; series mostly up to 28.7 µM
Summary of the method: as §1

FAB9 = assay: as above; conditions: P. falciparum in erythrocytes, SYBR Green DNA, 72 h; series mostly up to 28.7 µM
Summary of the method: as §1

GB4 = assay: as above; conditions: P. falciparum in erythrocytes, SYBR Green DNA, 72 h; series mostly up to 28.7 µM
Summary of the method: as §1

ICS = assay: as above; conditions: P. falciparum in erythrocytes, SYBR Green DNA, 72 h; series mostly up to 28.7 µM
Summary of the method: as §1

JCK = assay: as above; conditions: P. falciparum in erythrocytes, SYBR Green DNA, 72 h; series mostly up to 28.7 µM
Summary of the method: as §1

P93_24 = assay: as above; conditions: P. falciparum in erythrocytes, SYBR Green DNA, 72 h; series mostly up to 28.7 µM
Summary of the method: as §1

PC15 = assay: as above; conditions: P. falciparum in erythrocytes, SYBR Green DNA, 72 h; series mostly up to 28.7 µM
Summary of the method: as §1

PC26 = assay: as above; conditions: P. falciparum in erythrocytes, SYBR Green DNA, 72 h; series mostly up to 28.7 µM
Summary of the method: as §1

PC49 = assay: as above; conditions: P. falciparum in erythrocytes, SYBR Green DNA, 72 h; series mostly up to 28.7 µM
Summary of the method: as §1

W2 = assay: as above; conditions: P. falciparum in erythrocytes, SYBR Green DNA, 72 h; series mostly up to 28.7 µM
Summary of the method: as §1

Measured: Potency

CC1(C)SC2C(NC(=O)C(C(=O)O)c3ccccc3)C(=O)N2C1C(=O)O (stereo unspecified)
inactive: [1] | CP260 | CP262 | CP266 | CP269 | CP305 | CP335 | DIV14 | DIV17 | Dd2 | ECU | FAB9 | GB4 | ICS | JCK | P93_24 | PC15 | PC26 | PC49 | W2

CC(O)C1CCC2C3CCC4CC(O)CCC4(C)C3CCC12C (stereo unspecified)
inactive: [1] | CP260 | CP262 | CP266 | CP269 | CP305 | CP335 | DIV14 | DIV17 | Dd2 | ECU | FAB9 | GB4 | ICS | JCK | P93_24 | PC15 | PC26 | PC49 | W2

CC(=O)OCC(=O)[C@@]1(O)CCC2C3CCC4=CC(=O)C=CC4(C)C3C(O)C[C@]21C (stereo partly specified)
inactive: [1] | CP260 | CP262 | CP266 | CP269 | CP305 | CP335 | DIV14 | DIV17 | Dd2 | ECU | FAB9 | GB4 | ICS | JCK | P93_24 | PC15 | PC26 | PC49 | W2

C[C@H]1[C@@H](OC(=O)CCC(=O)O)OC2OC3(C)CC[C@H]4[C@H](C)CC[C@@H]1[C@@]24OO3 (stereo partly specified)
active: CP260 5 nM | CP262 5.4 nM | CP266 23.9 nM | CP269 4.8 nM | CP305 6 nM | CP335 4.8 nM | DIV14 3.4 nM | DIV17 4.3 nM | Dd2 4.5 nM | ECU 2.8 nM | FAB9 4.5 nM | GB4 3 nM | ICS 3.2 nM | P93_24 2.2 nM | PC15 4.5 nM | PC26 3.4 nM | W2 1.9 nM
inactive: [1]

OC[C@@H]1O[C@](CO)(O[C@H]2O[C@H](CO)[C@@H](O)[C@H](O)[C@H]2O)[C@H](O)[C@H]1O
inactive: [1] | CP260 | CP262 | CP266 | CP269 | CP305 | CP335 | DIV14 | DIV17 | Dd2 | ECU | FAB9 | GB4 | ICS | JCK | P93_24 | PC15 | PC26 | PC49 | W2

CCCCCCCCCCCC(=O)OCC(O)C1OCC(O)C1O (stereo unspecified)
inactive: [1] | CP260 | CP262 | CP266 | CP269 | CP305 | CP335 | DIV14 | DIV17 | Dd2 | ECU | FAB9 | GB4 | ICS | JCK | P93_24 | PC15 | PC26 | PC49 | W2

Cc1onc(-c2c(F)cccc2Cl)c1C(=O)NC1C(=O)N2C1SC(C)(C)C2C(=O)O (stereo unspecified)
inactive: [1] | CP260 | CP262 | CP266 | CP305 | CP335 | DIV14 | DIV17 | Dd2 | ECU | FAB9 | GB4 | ICS | JCK | P93_24 | PC15 | PC26 | PC49 | W2

CO[C@H]1C[C@@H]2CC[C@@H](C)[C@@](O)(O2)C(=O)C(=O)N2CCCC[C@H]2C(=O)O[C@H]([C@H](C)C[C@@H]2CC[C@@H](O)[C@H](OC)C2)CC(=O)[C@H](C)/C=C(\C)[C@@H](O)[C@@H](OC)C(=O)[C@H](C)C[C@H](C)/C=C/C=C/C=C/1C
active: CP260 4470 nM | CP262 4780 nM | CP269 4260 nM | CP305 6750 nM | CP335 1900 nM | DIV14 1690 nM | DIV17 1690 nM | Dd2 2820 nM | ECU 2510 nM | GB4 1690 nM | ICS 501 nM | JCK 10000 nM | P93_24 2000 nM | PC15 3980 nM | PC26 1510 nM | PC49 10000 nM | W2 1200 nM
inactive: [1]

CC(CCC(=O)O)C1CCC2C3C(=O)C[C@@H]4CC(=O)CC[C@@]4(C)C3CC(=O)[C@]12C (stereo partly specified)
inactive: [1] | CP260 | CP262 | CP266 | CP269 | CP305 | Dd2 | ECU | FAB9 | GB4 | ICS | JCK | P93_24 | PC15 | PC26 | PC49

CC[C@@H]1/C=C(\C)C[C@H](C)C[C@H](OC)[C@H]2O[C@@](O)(C(=O)C(=O)N3CCCC[C@H]3C(=O)O[C@H](/C(C)=C/[C@@H]3CC[C@H](Cl)[C@H](OC)C3)[C@H](C)[C@@H](O)CC1=O)[C@H](C)C[C@@H]2OC
inactive: [1] | CP260 | CP262 | CP266 | CP269 | CP305 | CP335 | DIV14 | DIV17 | Dd2 | ECU | FAB9 | GB4 | ICS | JCK | P93_24 | PC15 | PC26 | PC49 | W2

CCN1CCN(C(=O)NC(C(=O)NC2C(=O)N3C(C(=O)O)=C(CSc4nnnn4C)CSC23)c2ccc(O)cc2)C(=O)C1=O (stereo unspecified)
inactive: [1] | CP260 | CP262 | CP266 | CP269 | CP305 | CP335 | DIV14 | DIV17 | Dd2 | ECU | FAB9 | GB4 | ICS | JCK | P93_24 | PC15 | PC26 | PC49 | W2

CCCCC(=O)O[C@]1(C(=O)CO)CCC2C3CCC4=CC(=O)CCC4(C)C3C(O)CC21C (stereo partly specified)
inactive: [1] | CP262 | CP266 | CP269 | CP305 | CP335 | DIV14 | DIV17 | ECU | FAB9 | GB4 | JCK | P93_24 | PC15 | PC26 | PC49

C=NC(C(=O)NC1C(=O)N2C1SC(C)(C)C2C(=O)O)c1ccccc1 (stereo unspecified)
inactive: [1] | CP260 | CP262 | CP266 | CP269 | CP305 | CP335 | DIV14 | DIV17 | Dd2 | ECU | FAB9 | GB4 | ICS | JCK | P93_24 | PC15 | PC26 | PC49 | W2

O=C(O)c1ccc(N[C@@H]2OC[C@@H](O)[C@@H](O)[C@@H]2O)cc1
inactive: [1] | CP260 | CP262 | CP269 | CP305 | CP335 | DIV14 | DIV17 | Dd2 | ECU | FAB9 | GB4 | ICS | JCK | P93_24 | PC15 | PC26 | PC49 | W2

CO/N=C(/C(=O)N[C@@H]1C(=O)N2C(C(=O)O)=C(CSc3cnns3)CS[C@H]12)c1csc(N)n1
inactive: [1] | CP260 | CP262 | CP269 | CP305 | CP335 | DIV14 | DIV17 | Dd2 | ECU | FAB9 | GB4 | ICS | JCK | P93_24 | PC15 | PC26 | PC49 | W2

OCC1O[C@H](Oc2ccc(O)cc2)C(O)C(O)C1O (stereo partly specified)
inactive: [1] | CP260 | CP262 | CP266 | CP269 | CP305 | CP335 | DIV14 | DIV17 | Dd2 | FAB9 | GB4 | ICS | JCK | PC15 | PC26 | PC49 | W2

CCCCCCCCCCCCCCCC(=O)OC[C@H](O)[C@H]1OC[C@@H](O)[C@@H]1O
inactive: [1] | CP260 | CP262 | CP266 | CP269 | CP305 | CP335 | DIV17 | Dd2 | ECU | FAB9 | GB4 | ICS | JCK | P93_24 | PC15 | PC26 | PC49 | W2

CNC1C(O)C(OC2C(NC(=O)C(O)CN)CC(N)C(OC3OC(CN)C(O)C(O)C3O)C2O)OCC1(C)O (stereo unspecified)
inactive: [1] | CP260 | CP266 | CP269 | CP305 | DIV14 | DIV17 | Dd2 | ECU | FAB9 | GB4 | JCK | P93_24 | PC15 | PC26 | PC49 | W2

NC(=O)c1ncn(C2OC(CO)C(O)C2O)c1N (stereo unspecified)
inactive: [1] | CP260 | CP262 | CP266 | CP269 | CP305 | DIV14 | DIV17 | Dd2 | ECU | FAB9 | GB4 | ICS | JCK | P93_24 | PC15 | PC26 | PC49 | W2

CO/N=C(/C(=O)N[C@@H]1C(=O)N2C(C(=O)O)=C(CSC(=O)c3ccco3)CSC12)c1csc(N)n1 (stereo partly specified)
inactive: [1] | CP260 | CP262 | CP266 | CP269 | CP335 | DIV14 | DIV17 | Dd2 | ECU | FAB9 | ICS | JCK | P93_24 | PC15 | PC26 | PC49 | W2
